Drawing on PubChem BioAssay (NCI), this text covers growth for ten molecules.

Compounds without any hit were thinned out: in the full panel of roughly 83,000, 20% have a hit.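 Treatment: one concentration, 48 hours, 96-well format. Scoring: percent growth, with anything below 10 considered active.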 A number with no mark means an inactive call. Calls of active or inactive are those of the source.

Test systems include SK-MEL-2 melanoma; EKVX NSCLC; SN12C renal; TK-10 renal; ACHN renal; CAKI-1 renal; A498 renal; RPMI-8226 leukemia; OVCAR-8 ovarian; OVCAR-5 ovarian; OVCAR-4 ovarian; SK-OV-3 ovarian; OVCAR-3 ovarian; HS 578T breast; NCI/ADR-RES ovarian; CCRF-CEM leukemia; MOLT-4 leukemia; SR leukemia; IGROV1 ovarian.
Holding throughout (assay): NCI-60 one-dose screen, 48 h (100 = growth as untreated, 0 = no growth, -100 = all killed)
Common to all, as to conditions: 10 µM

Regarding `Nc1nc(N)c(N)c(Nc2ccc(CCO)cc2)n1`, the growth is 118% in the assay on SK-MEL-2 melanoma; 91.9% with EKVX NSCLC; 100% with SN12C renal; 102% in the assay with TK-10 renal; 106% in the assay with ACHN renal; 100% in the assay with CAKI-1 renal. The growth in the assay with A498 renal was 92.8%; in the assay on RPMI-8226 leukemia it was 95.3%; in the assay with OVCAR-8 ovarian, 105%; with OVCAR-5 ovarian, 111%; in the assay with OVCAR-4 ovarian, 112%; in the assay on SK-OV-3 ovarian, 110%. Besides, the growth with OVCAR-3 ovarian was 107%; in the assay with HS 578T breast it was 100%; in the assay with NCI/ADR-RES ovarian, 103%.

Regarding `O=C(CC(CC(=O)c1ccccc1)c1ccccc1O)c1ccccc1`, the growth was 91.3% in the assay on SK-MEL-2 melanoma; 95% in the assay on EKVX NSCLC; 96.2% in the assay with SN12C renal; 98.6% in the assay with TK-10 renal; 99.3% in the assay on ACHN renal; 97.5% in the assay with A498 renal. Also, the growth was 98.6% in the assay with CCRF-CEM leukemia; 105% in the assay with MOLT-4 leukemia; 92.9% in the assay with SR leukemia; 85.2% in the assay with RPMI-8226 leukemia; 95.9% in the assay with OVCAR-8 ovarian; 96.9% with OVCAR-5 ovarian. Further, the growth is 91.2% in the assay with OVCAR-4 ovarian; 94.5% in the assay on SK-OV-3 ovarian; 101% with IGROV1 ovarian; 94.3% in the assay with OVCAR-3 ovarian; 86.6% with HS 578T breast; 92.1% in the assay on NCI/ADR-RES ovarian.

Turning to `CC(C)C1=C(O)C2=C(C(=O)C1=O)[C@@]1(C)CCCC(C)(C)[C@@H]1CC2`, the growth in the assay on SK-MEL-2 melanoma was 97.7%; in the assay on EKVX NSCLC, 67.1%; with SN12C renal, 81%; in the assay on TK-10 renal it was 81.5%; with ACHN renal, 59.6%; with CAKI-1 renal, 15%. Further, the growth is 41.5% in the assay with CCRF-CEM leukemia; 44.2% with MOLT-4 leukemia; 48% in the assay with SR leukemia; 55.2% in the assay on RPMI-8226 leukemia; 70% in the assay on OVCAR-8 ovarian; 108% in the assay with OVCAR-5 ovarian. The growth was 95.5% with SK-OV-3 ovarian, 61% in the assay on OVCAR-3 ovarian, 85% in the assay with HS 578T breast and 39.7% in the assay with NCI/ADR-RES ovarian.

On to `CCn1c(SCCc2ccccc2)nnc1-c1nn(-c2ccc(Cl)cc2Cl)c(-c2ccc(Cl)cc2)c1C`, for which the growth with SK-MEL-2 melanoma was 53.8%; with EKVX NSCLC, 52.6%; in the assay with SN12C renal, 70.3%; in the assay with TK-10 renal, 75.3%; with ACHN renal, 61%; in the assay on CAKI-1 renal, 64.4%. Further, the growth was 96.6% in the assay with A498 renal; 41.6% in the assay with MOLT-4 leukemia; 37.6% in the assay on SR leukemia; 54.1% with RPMI-8226 leukemia; 84.5% with OVCAR-8 ovarian; 81.7% in the assay with OVCAR-5 ovarian. Besides, the growth was 75.6% with OVCAR-4 ovarian; 79.1% in the assay on SK-OV-3 ovarian; 94.1% in the assay on IGROV1 ovarian; 69.1% in the assay with OVCAR-3 ovarian; 98% with HS 578T breast; 72.6% with NCI/ADR-RES ovarian.

`CCCCCCCCCCCC[n+]1c(C)cc(N)c2ccccc21`: the growth in the assay on SK-MEL-2 melanoma is -52.1% (active); in the assay on EKVX NSCLC it was 14.5%; in the assay with SN12C renal, 7.94% (active); with TK-10 renal, 7.85% (active); in the assay on ACHN renal, 12%; in the assay with CAKI-1 renal, 25.7%. Also, the growth in the assay on CCRF-CEM leukemia is 9.62% (active); in the assay with MOLT-4 leukemia it was -24.1% (active); in the assay with RPMI-8226 leukemia, -28.4% (active); with OVCAR-8 ovarian, 3.24% (active); in the assay with OVCAR-5 ovarian, 31.7%; in the assay with OVCAR-4 ovarian it was 15.1%. Besides, the values for the growth in the assay with SK-OV-3 ovarian, in the assay on OVCAR-3 ovarian and in the assay with NCI/ADR-RES ovarian were -2.73% (active), 18% and 53.3%, respectively.

With `CCc1ccc(C2=NN(c3ccc(S(C)(=O)=O)cc3)C(=O)CC2)cc1`, the growth in the assay with SK-MEL-2 melanoma is 36.9%; in the assay on EKVX NSCLC, 60.4%; in the assay on SN12C renal it was 31.4%; in the assay with TK-10 renal, 71.1%; in the assay with ACHN renal, 46%; with CAKI-1 renal it was 16.7%. Also, the growth in the assay with CCRF-CEM leukemia was 15.6%; with MOLT-4 leukemia, 15.3%; with SR leukemia, 4.42% (active); in the assay with OVCAR-8 ovarian it was 39.1%; in the assay on OVCAR-5 ovarian, 48.7%; in the assay with OVCAR-4 ovarian, 76.2%. Moreover, the growth with SK-OV-3 ovarian was 28.7%; in the assay with IGROV1 ovarian, 37.4%; with OVCAR-3 ovarian it was -13.6% (active); with HS 578T breast, -0.675% (active); with NCI/ADR-RES ovarian, 6.7% (active).

As to `O=[N+]([O-])c1ccc(NCSc2ccc(Cl)cc2)cc1`, the growth in the assay on SK-MEL-2 melanoma is 98.5%; in the assay on EKVX NSCLC it was 97.3%; with SN12C renal, 86%; in the assay on TK-10 renal it was 105%; in the assay on ACHN renal, 92.8%; with CAKI-1 renal it was 96.2%. Also, the growth in the assay with CCRF-CEM leukemia was 50.4%; with MOLT-4 leukemia, 61.7%; in the assay on RPMI-8226 leukemia, 91.8%; in the assay on OVCAR-8 ovarian, 97%; with OVCAR-5 ovarian, 106%; in the assay on OVCAR-4 ovarian it was 117%. Also, the growth is 109% in the assay with SK-OV-3 ovarian, 106% in the assay with OVCAR-3 ovarian and 102% with NCI/ADR-RES ovarian.

`Nc1ccc(/C=N/Nc2ccnc3c(O)cccc23)c2cccnc12`: the growth in the assay on SK-MEL-2 melanoma is 74.1%; in the assay on EKVX NSCLC, 61.8%; in the assay on SN12C renal it was 76.9%; in the assay with TK-10 renal, 97.7%; in the assay on ACHN renal, 52.9%; in the assay with A498 renal it was 118%. Further, the growth with CCRF-CEM leukemia is 14.4%; in the assay on MOLT-4 leukemia it was 14.5%; in the assay on SR leukemia, 2.19% (active); in the assay on RPMI-8226 leukemia, 31.8%; with OVCAR-8 ovarian it was 14.4%; in the assay with OVCAR-5 ovarian, 107%. For the same molecule, the growth with OVCAR-4 ovarian was 30.5%; in the assay on SK-OV-3 ovarian, 85.7%; in the assay on IGROV1 ovarian, 60.2%; with OVCAR-3 ovarian it was 20%; in the assay with HS 578T breast, 63.9%; in the assay with NCI/ADR-RES ovarian, 30.6%.

Turning to `O=C1OC(C(Cl)(Cl)Cl)OC1C(Cl)(Cl)Cl` (stereo not given), the growth in the assay with SK-MEL-2 melanoma is 102%; in the assay on EKVX NSCLC, 106%; in the assay with SN12C renal, 97.1%; in the assay with TK-10 renal it was 110%; in the assay with ACHN renal, 113%; in the assay with CAKI-1 renal, 113%. Also, the growth with A498 renal is 109%; with CCRF-CEM leukemia, 104%; in the assay on MOLT-4 leukemia, -10.8% (active); with RPMI-8226 leukemia, 104%; with OVCAR-8 ovarian, 104%; with OVCAR-5 ovarian it was 105%. Further, the growth was 113% with OVCAR-4 ovarian, 109% with OVCAR-3 ovarian, 117% with HS 578T breast and 108% in the assay with NCI/ADR-RES ovarian.

In the case of `COc1cc(C(=O)/C=C/c2c[nH]c3ccccc23)cc(OC)c1OC`, the growth with SK-MEL-2 melanoma is 19.5%; in the assay with EKVX NSCLC it was 35.2%; in the assay with SN12C renal, 25.2%; in the assay on TK-10 renal it was 48%; in the assay on ACHN renal it was 18.7%; in the assay with CAKI-1 renal it was 27.6%. The growth in the assay on MOLT-4 leukemia is 17.6%; in the assay with SR leukemia, 14.3%; in the assay on RPMI-8226 leukemia, 10.3%; in the assay with OVCAR-8 ovarian, 15.9%; with OVCAR-5 ovarian, 55.7%; in the assay with OVCAR-4 ovarian, 49.4%. Further, the growth is 17.7% with SK-OV-3 ovarian; 27.7% in the assay on IGROV1 ovarian; -8.84% (active) with OVCAR-3 ovarian; 49.9% in the assay with HS 578T breast; 9.93% (active) in the assay on NCI/ADR-RES ovarian.
